Pf growth 96h: P. falciparum growth inhibition at 96 hours; 320,000 tested, 6.9% active; P. falciparum luciferase reporter growth, 96 h; Potency, µM (top dose mostly 28.7 µM), for the others: at the top dose activity change, negative = inhibition, hits mostly inhibitors; also: % is scaled to controls: 0 for no effect and ±100 for the full control effect
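Readout is luminescence from an integrated firefly luciferase in P. falciparum. Red cells, 2% hematocrit and 0.05% parasitemia final, were cultured with compound through two parasite generations (96 hours) at 37 C, 5% CO2.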
NS1 function inh: blocks influenza NS1 protein function | AID 2326 | Potency, µM (doses to about 46.1 µM), for inactives: top-dose activity, positive = more growth | 270,000 tested, 0.4% active; calls by dose curve; also: actives are rising curves; nearly all actives have a fitted effect of over 50% in size
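Compounds were scored for reversing the slow growth caused by influenza A NS1 in S. cerevisiae, measured by optical density at 600 nm. Assay medium contained 2% galactose at pH 6.0; NS1-free yeast of the same strain were the positive control.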
Pf growth 48h: inhibits P. falciparum growth in the first generation, 48 h; P. falciparum luciferase growth in erythrocytes, 48 h; Potency, µM (titrated, usually from 28.7 µM), for inactives: at the top dose activity change, negative = inhibition, most hits filed as inhibitors; 310,000 tested, 5.9% active; AID 504832; also: % is scaled to controls: 0 for no effect and ±100 for the full control effect
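Read-out is firefly luciferase luminescence from an integrated reporter in P. falciparum, so falling signal marks reduced parasite growth. Infected erythrocytes were at 2% hematocrit and 0.1% parasitemia (final) in Albumax-supplemented RPMI 1640.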
AMA1-RON2 inh: disrupts binding of P. falciparum AMA1 to RON2; AlphaScreen AMA1-biotinylated RON2 peptide binding; Potency, µM (titrated, usually from 58.2 µM), for the others: at the top dose activity change, negative = inhibition, actives largely listed as inhibitors; 360,000 tested, 0.2% active; AID 720542;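 also: 0% = vehicle wells and -100% = peptide control; nearly all actives have a fitted effect of over 45% in size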
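AMA1 (3D7) with his tag at 25 nM final met compounds first, then biotinylated RON2 peptide at 25 nM; detection used donor plus acceptor beads, 10 µg/mL apiece, read by AlphaScreen after 30 min at room temperature.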
Sm TGR block: blocks Schistosoma mansoni thioredoxin glutathione reductase | Potency, µM (titrated, usually from 114 µM), for the others: at the top dose activity change, negative = inhibition, hits mostly inhibitors | Q962Y6 | purified TGR, DTNB reduction, TNB absorbance 405 nm | 360,000 tested, 3% active | AID 485364; also: % is scaled to controls: 0 for no effect and ±100 for the full control effect; nearly all actives have a fitted effect of over 60% in size
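First, TGR (20 nM dispensed) and NADPH were mixed with compound. Second, a 15 min room-temperature incubation followed. Third, further NADPH and then DTNB were added to start the reaction. Finally, TNB absorbance was monitored kinetically.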
Numbers without * were called inactive; ? = inconclusive; · = no result given; [ ] = remark or other dose. Most compounds without a hit are left out; they make up all but 11% or so of the library. Unless noted, calls follow the shape of the dose curve; as a rule, active = well fitted curve in the direction sought with a large enough effect; inconclusive = small, poorly fitted or top-dose-only effect, or another doubt; inactive = no such curve, though single readings can be large; an effect the other way counts as inactive or inconclusive. Potency is read from the fitted curve at half-maximal effect.

SMILES	Pf growth 96h	NS1 function inh	Pf growth 48h	AMA1-RON2 inh	Sm TGR block
O=C(Nc1nc(-c2ccccn2)cs1)c1cc(Cl)ccc1[N+](=O)[O-]	2.3µM*	·	13µM*	-5%	-25%
C=CCOc1cccn2c(N(C=O)Cc3ccccc3)c(CC)nc12	·	·	·	0%	·
O=C(C1CC(c2ccc(F)cc2)=NO1)N1CCCc2ccccc21 (stereo not given)	2.1µM*	-8%	20%	1%	-1%
CCOc1ccc(OCC)c(NC(=O)C2C3C=CC(O3)C2C(=O)O)c1 (stereo not given)	·	·	·	-20%	·
CCCCCC(=O)N/N=C/c1ccc([N+](=O)[O-])o1	·	·	·	20%	40µM*
O=C1[C@H]2[C@@H](c3ccc(F)cc3)N3C(=O)N(c4cccc(F)c4)C(=O)[C@@]3(Cc3ccccc3)[C@H]2C(=O)N1C1CCCCC1	?	·	?	-2%	13%
CCOC(=O)CS(=O)(=O)c1nc(-c2ccc(F)cc2)cc(C(F)(F)F)n1	·	-69%	5%	-4%	2.8µM*
CCN1CCN(c2c(S(=O)(=O)c3ccccc3)cnc3ccc(Cl)cc23)CC1	·	·	·	·	-9%
O=C(NNC(=S)NCc1ccccc1)c1ccc2c(c1)OCO2	4%	2%	25%	61%[11.6 µM]	-6%
CCn1cc(C(=O)NCc2ccco2)c(=O)c2cc(F)c(N3CCN(C(=O)c4ccco4)CC3)cc21	24%	-1%[9.22 µM]	7.4µM*	0%	20µM*
Cc1cccc(COCC(CC(C)C)N2CCN(C(=O)c3ccc(C(C)(C)C)cc3)CCC2=O)c1 (stereo not given)	?	-44%	7.4µM*	-7%	-7%
CCc1ccc(NC(=O)CCCc2nnc3n(C(C)CC)c(=O)c4sccc4n23)cc1 (stereo not given)	·	·	·	·	-3%
CC(C)c1ccc(C2CC(=O)N3CN(C)CSC3=C2C#N)cc1 (stereo not given)	?	-47%	·	5%	-29%
COc1ccc(C)cc1NC(=O)CN(Cc1nnc(-c2ccc(Cl)cc2)o1)C1CCCC1	?	-60%	10µM*	27%	-9%
O=C(CCc1nnc(-c2ccccc2)o1)NCc1c(F)cccc1F	13µM*	-3%	0%	1%	-1%
OC[C@@H]1CCCN1Cc1cn(-c2ccccc2)nc1-c1ccc2c(c1)OCO2	357%	-10%	13µM*	-8%	17%
CCc1noc(C)c1C(=O)N1CCCC(N2CCN(c3ccccc3F)CC2)C1 (stereo not given)	?	-5%	-24%	1%	-32%
CC(C)CC(NC(=O)OC(C)(C)C)c1cn([C@@H](CCCCNC(=O)OC(C)(C)C)C(=O)N2CCN(C(=O)OC(C)(C)C)CC2)nn1 (stereo not given in full)	3.7µM*	8%	?	-2%	-7%
CCCS(=O)(=O)NC(=O)C1(C)CCN(C(=O)Cc2ccc3ccccc3c2)C1 (stereo not given)	·	·	·	14%	·
COCCCn1c(SCC(=O)NC2CCCC2)nnc1-c1cccs1	-12%	6%	1%	7%	-2%
Cc1ccc(C)c(Oc2coc3cc(OCC(=O)Nc4ccccc4C(C)C)ccc3c2=O)c1	7.4µM*	30%	13µM*	·	-6%
O=C(C[C@@H]1C/C=C\CCC(=O)OC[C@@H]2CCCN2C1=O)N[C@@H](CO)Cc1ccccc1	·	·	·	16%	·
CN1c2ccccc2C(C)(C)C12CC(CCl)=NO2 (stereo not given)	8%	1%	0%	-8%	40µM*
CC(=O)c1ccc(NC(=S)NCc2ccco2)cc1	-16%	1%	10%	0%	·
Cc1ccc(NC(=O)[C@@]2(CC(=O)O)CC(/C=C/c3ccccc3)=NO2)c(C)c1	20%	2%	8%	-8%	0%
SMILES	Pf growth 96h	NS1 function inh	Pf growth 48h	AMA1-RON2 inh	Sm TGR block
CN(C)CCC#CC1(O)c2ccccc2-c2ccccc21	58%	-1%	12%	-2%	1%
COc1ccccc1/C=C/C1(C(=O)NC2CCCC2)CC(=O)N1c1ccc(F)cc1 (stereo not given)	32%	-7%	10µM*	42%	-30%
NC(=O)CSc1nnc(-c2cnccn2)n1Cc1ccco1	27%	1%	7%	?	?
CCn1nc(C)c(CN2CCc3c([nH]c4ccccc34)C2c2ccc(F)c(OC)c2)c1C (stereo not given)	?	-7%	2.6µM*	40µM*	-7%
O=C(O)CCC(=O)Nc1sc2c(c1C(=O)Nc1cccc3ccccc13)CCCCC2	?	23%	6%	-5%	-8%
CCc1ccc(CNc2ccc(O)cc2)cc1	56%	27%	12µM*	8%	22µM*
Cc1ccc(-c2ccc(CCC(=O)O)n2-c2ccc(C(C)C)cc2)cc1	·	·	·	·	40µM*
COc1cccc(CCNC(=O)CC2C(=O)NCCN2Cc2ccc(Cl)c(F)c2)c1 (stereo not given)	30%[5.75 µM]	-9%	2%	19%	·
Cc1cc(N)c2cc(NC(=O)Nc3ccc4nc(C)cc(N)c4c3)ccc2n1	?	-77%	1.2µM*	·	·
COc1cc2cc(CN(Cc3nnnn3Cc3ccccc3)CC3CCCO3)c(=O)[nH]c2cc1OC (stereo not given)	115%	-16%	?	-1%	?
COc1ccc(-c2cc(C(F)(F)F)n3nc(C(=O)Nc4cc(C(F)(F)F)ccc4Cl)cc3n2)cc1OC	·	·	·	·	-1%
CCOC(=O)c1cnn2c(N)c(C#N)cnc12	12%	0%	37%[1.15 µM]	4%	-3%
COc1ccc(C2=NN(C(=O)COC(=O)c3ccc(NC(=O)CC#N)cc3)C(c3ccco3)C2)cc1 (stereo not given)	?	·	12µM*	0%	1%
CC(=O)C1=C(C)NC(SCC(=O)c2ccc(Cl)c(Cl)c2)=C(C#N)C1c1ccco1 (stereo not given)	-112%	?	1.2µM*	16%	?
COC(=O)C1CCN(C(=O)COc2ccc(N(C)S(=O)(=O)c3ccc(C)cc3)cc2)CC1	?	·	13µM*	0%[11.6 µM]	-12%
CCN(CC)CCCN1C(=O)C(=O)/C(=C(/O)c2ccc(C)cc2)C1c1ccccn1 (stereo not given)	3.3µM*	?	6%	21%	-5%
CCOc1ccccc1C(=O)N(Cc1ccc(N(C)C)cc1)Cc1ccco1	·	·	·	·	-2%
COc1cc2c(cc1NC(=S)NC(=O)c1c(OC)cccc1OC)oc1ccccc12	3.7µM*	10%	4.1µM*	0%	1%
Cn1c(=O)c(=O)n(C)c2cc(S(=O)(=O)Nc3ccc4c(c3)OCCO4)ccc21	36%	-4%	3.3µM*	0%	-22%
CCOC(=O)c1ccc(Nc2nc3ccc(C(=O)c4ccccc4)cc3n3c(C)nnc23)cc1	·	·	·	·	4%
CCOC(=O)N1CCC(NC(=O)CSCc2nc(-c3cccc(OC)c3)oc2C)CC1	?	-8%	-22%	-2%	-28%
COc1ccc(-c2nnc(SCC(=O)Oc3c(C)cccc3C)o2)cc1OC	·	·	·	·	4%

Compound activity as filed in PubChem BioAssay.
